For 23 compounds, activation results are on record in PubChem BioAssay AID504660 (National Center for Advancing Translational Sciences (NCATS), 2011).

About 3,700 (1%) of roughly 360,000 compounds were called active. The entries come from a sample that favours actives as a whole. Unmarked numbers belong to inactive results. No stated cut-off is given here; in the data, active means activation above about 30%; inactive means the rest.

Chain of D(1A) dopamine receptor (Homo sapiens) (P21728 whole entry, looked up): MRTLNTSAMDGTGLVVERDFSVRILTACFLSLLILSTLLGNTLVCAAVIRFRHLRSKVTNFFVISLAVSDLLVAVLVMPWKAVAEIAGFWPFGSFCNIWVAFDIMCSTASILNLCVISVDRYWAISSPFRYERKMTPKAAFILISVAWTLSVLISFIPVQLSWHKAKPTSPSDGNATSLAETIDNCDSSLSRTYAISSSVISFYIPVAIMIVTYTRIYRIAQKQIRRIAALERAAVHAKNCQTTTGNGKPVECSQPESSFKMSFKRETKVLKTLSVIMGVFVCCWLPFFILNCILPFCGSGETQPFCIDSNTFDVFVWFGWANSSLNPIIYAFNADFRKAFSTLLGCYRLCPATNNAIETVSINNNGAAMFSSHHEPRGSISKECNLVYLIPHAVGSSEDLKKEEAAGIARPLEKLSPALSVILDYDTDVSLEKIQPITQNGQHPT

The test has as its target D(1A) dopamine receptor (Homo sapiens) (UniProt P21728). Put plainly: Allosteric Agonists of the Human D1 Dopamine Receptor: qHTS. Further: 0% is about no effect. To be noted: HEK293 T-REx D1 cells, calcium flux, agonist mode; at 2 µM; stronger effect = higher value. An outline of the steps: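 Inducible HEK293 T-REx D1 cells, force-coupled to calcium signalling, were plated at 4000 cells/well with tetracycline and held overnight at 30 C. After no-wash calcium dye loading, compound-evoked calcium rise over 180 s flagged agonists.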
In the case of `Cc1ccc2c(=O)cc(C(=O)Nc3sc4c(c3C(=O)NCc3cccnc3)CCCC4)oc2c1`, the activation was 1.62%.

For the compound `c1ccc(COc2ccccc2CNCc2cccnc2)cc1`, the activation is 34.6% (active).

In the case of `C=CCOc1cccc(C2C(C(=O)c3ccc(C)o3)=C(O)C(=O)N2c2nnc(C)s2)c1` (stereo not drawn), the activation is 29.7%.

`O=C(c1ccc(Br)cc1)N(Cc1cccs1)c1ccc(F)cc1`: the activation was 9.82%.

As to `COCc1cc(C)nc(SCC(=O)Nc2cccc(C)c2)c1C#N`, the activation is 1.7%.

`COc1ccccc1-c1noc(-c2ccc(NCc3ccccc3)c([N+](=O)[O-])c2)n1`: the activation was -1.19%.

Take `S=C(Nc1ccc(Br)cc1Cl)NC1CCN(Cc2ccccc2)CC1`: the activation is 30.9% (active).

Consider `O=C(Cn1cc(SCc2ccccc2)c2ccccc21)N1CCCCC1`, for which the activation was 0.868%.

In the case of `Cc1cccc(NC(=O)c2cccc(C(=O)Nc3cccc(C)c3C)n2)c1C`, the activation was 2.25%.

As for `CCc1nn(CC(=O)N2CCN(c3cccc(C(F)(F)F)c3)CC2)c(=O)c2cc3occc3n12`, the activation is -1.81%.

For the compound `CCOc1ccc(Cn2nnc(C(=O)NCc3ccccc3)c2N)cc1`, the activation is 36.7% (active).

As to `Cc1cc(Br)ccc1NC(=O)Cn1cnc2sc(C)c(S(=O)(=O)N3CCN(C)CC3)c2c1=O`, the activation was 2.4%.

Turning to `Fc1ccccc1Cn1cnc(NC(=S)NCCc2ccccc2)n1`, the activation is 1.4%.

Consider `O=S(=O)(NCC(c1ccco1)N1CCOCC1)c1cc(F)ccc1F` (stereo not drawn), for which the activation is -2.87%.

`CCc1cccc(C)c1Nc1c(-c2ccc(N(C)C)cc2)nc2ncccn12`: the activation was 51.7% (active).

On to `CCn1c2ccccc2c2cc(CN3CCN(Cc4cccc(Cl)c4)CC3)ccc21`, for which the activation is 2.19%.

For `CCC(NC(=O)c1cc(COc2ccc(F)c(F)c2)on1)c1ccncc1` (stereo not drawn), the activation is 24.1%.

With `CCOc1ccc(NC(=O)c2c(NC(=O)Cc3ccccc3)sc3c2CCC(C)C3)cc1` (stereo not drawn), the activation is -0.648%.

As for `COc1cccc(C(=O)NCC(=O)OCc2cc(=O)n3ccsc3n2)c1`, the activation was -0.454%.

As to `COc1ccc(Cn2ccn(CC(=O)Nc3cc(C)ccc3C)c(=O)c2=O)cc1`, the activation is 18.9%.

Turning to `Cc1noc(C)c1-c1ccc2ncnc(NCc3ccc(F)c(F)c3)c2c1`, the activation was 131% (active).

As for `CC1(c2ccc3ccccc3c2)NC(=O)N(CC(N)=O)C1=O` (stereo not drawn), the activation was 3.93%.

As to `CC(C)c1ccc(S(=O)(=O)Nc2ccc(O)c(Sc3nc4ccccc4s3)c2)cc1`, the activation was 2.29%.
